# Experimental data published in PubChem BioAssay (NCI).
# This is part of a sample that, as a whole, favours compounds with a hit. Of some 79,000 tested, about 15% had one in any assay. Unmarked numbers belong to inactive results. Active and inactive are the calls of the source. No stated cut-off is given here; in the data, active means growth inhibition above about 70%; inactive means the rest.
# What was measured:
# [1] = NCI Yeast Anticancer Drug Screen. Data for the rad52 strain (AID 147);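 further: 0% = growth of vehicle-treated control cultures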; conditions: S. cerevisiae rad52 mutant growth inhibition, stronger effect = higher value
# Summary of the method: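 Vehicle-treated cultures served as the reference for growth inhibition of compound-exposed yeast bearing a DNA repair mutation.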
# [2] = NCI Yeast Anticancer Drug Screen. Data for the wt1 strain (AID 149);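 further: 0% = growth of vehicle-treated wt1 cultures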; conditions: S. cerevisiae wt1 strain (SPY 50644) growth inhibition, stronger effect = higher value
# Summary of the method: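 wt1 strain grown with compound or vehicle; inhibition taken from the growth difference.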
# [3] = NCI Yeast Anticancer Drug Screen. Data for the rad50EPP+ strain (AID 151);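 further: 0% = growth of vehicle-treated control cultures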; conditions: S. cerevisiae rad50 mutant strain, stronger effect = higher value
# Summary of the method: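 In this screen, rad50EPP+ yeast were exposed to compounds. Growth inhibition was scored against vehicle-treated controls.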
# [4] = NCI Yeast Anticancer Drug Screen. Data for the rad50 strain (AID 155);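 further: 0% = growth of vehicle-only cultures of the same strain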; conditions: S. cerevisiae rad50 strain growth inhibition, stronger effect = higher value
# Summary of the method: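 DNA repair mutant yeast, compound exposure, growth read-out; inhibition is taken relative to vehicle.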
# [5] = NCI Yeast Anticancer Drug Screen. Data for the mec2-1 strain (AID 157); conditions: S. cerevisiae mec2-1 strain, stronger effect = higher value
# Summary of the method: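 Vehicle-treated cultures served as reference for growth inhibition of compound-exposed mec2-1 yeast.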
# [6] = NCI Yeast Anticancer Drug Screen. Data for the rad14 strain (AID 159);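 further: 0% = growth of vehicle-treated control cultures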; conditions: S. cerevisiae rad14 strain growth inhibition, stronger effect = higher value
# Summary of the method: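 DNA repair-defective yeast, compound-exposed; % growth inhibition derived by comparison with vehicle-treated controls.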
# [7] = NCI Yeast Anticancer Drug Screen. Data for the sgs1 mgt1 strain (AID 161);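 further: 0% = growth of cultures given vehicle only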; conditions: S. cerevisiae sgs1 mgt1 strain, stronger effect = higher value
# Summary of the method: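 Inhibition of yeast growth, normalised to vehicle-treated controls, is reported for a strain bearing genetic alterations in DNA damage repair.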
# [8] = NCI Yeast Anticancer Drug Screen. Data for the CLN2oe strain (AID 163);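 further: 0% = growth of vehicle-only control cultures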; conditions: S. cerevisiae CLN2oe strain, stronger effect = higher value
# Summary of the method: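 Inhibition relative to vehicle-treated yeast is reported. Cells: strain with genetic alteration in cell-cycle control, grown with compound.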
# [9] = NCI Yeast Anticancer Drug Screen. Data for the cln2 rad14 strain (AID 165);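 further: 0% = growth equal to vehicle treated cultures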; conditions: S. cerevisiae cln2 rad14 strain, stronger effect = higher value
# Summary of the method: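 Each compound was tested on cln2 rad14 yeast. Inhibition of growth was calculated against vehicle-exposed controls.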
# [10] = NCI Yeast Anticancer Drug Screen. Data for the bub3 strain (AID 167); conditions: S. cerevisiae bub3 mutant strain, stronger effect = higher value
# Summary of the method: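 In this screen, a yeast mutant lacking normal mitotic checkpoint function is challenged with compound. Relative growth versus vehicle gives the inhibition value.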
# [11] = NCI Yeast Anticancer Drug Screen. Data for the wt2 strain (AID 169);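 further: 0% = growth of vehicle-treated yeast cultures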; conditions: S. cerevisiae wt2 strain growth inhibition, stronger effect = higher value
# Summary of the method: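 Inhibition of yeast growth was determined after compound treatment, normalised to controls receiving only vehicle.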
# [12] = NCI Yeast Anticancer Drug Screen. Data for the mlh1 strain (AID 171);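 further: 0% = growth of vehicle-treated control cultures of the same strain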; conditions: S. cerevisiae mlh1 strain growth inhibition, stronger effect = higher value
# Summary of the method: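 Vehicle-normalised growth inhibition of a repair- or checkpoint-altered yeast strain following compound treatment.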
# [13] = NCI Yeast Anticancer Drug Screen. Data for the sgs1 strain (AID 173);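 further: 0% = growth of vehicle-only control cultures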; conditions: S. cerevisiae sgs1 mutant, stronger effect = higher value
# Summary of the method: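 Screen format: yeast with repair or checkpoint alterations, compound exposure, growth read relative to vehicle.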
# [14] = NCI Yeast Anticancer Drug Screen. Data for the mlh1 rad18 strain (AID 175); conditions: S. cerevisiae mlh1 rad18 strain growth inhibition, stronger effect = higher value
# Summary of the method: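 Vehicle-treated cultures served as the reference for growth inhibition in a yeast strain carrying DNA damage repair alterations exposed to each compound.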
# [15] = NCI Yeast Anticancer Drug Screen. Data for the rad18 strain (AID 177); conditions: S. cerevisiae rad18 mutant growth inhibition, stronger effect = higher value
# Summary of the method: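 Test articles were incubated with altered yeast defective in DNA damage repair. Results are given as inhibition of growth versus vehicle.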
# [16] = at 5.0 µM (retest, dose inferred, filed as 0.5)
# [17] = at 50.0 µM (retest, dose inferred, filed as 5.0)
structure (smiles),measurement,setting,value
C=C(C(=O)OC)N1C(=O)CC(C)C1=O (stereo unspecified),growth inhibition,[1]; at 1.2 µM,0%
same,growth inhibition,[1]; at 3.7 µM,10%
same,growth inhibition,[1]; at 11.0 µM,14%
same,growth inhibition,[1]; at 33.0 µM,24%
same,growth inhibition,[1]; at 100.0 µM,56%
same,growth inhibition,[2]; at 1.2 µM,7%
same,growth inhibition,[2]; at 3.7 µM,15%
same,growth inhibition,[2]; at 11.0 µM,12%
same,growth inhibition,[2]; at 33.0 µM,19%
same,growth inhibition,[2]; at 100.0 µM,67%
same,growth inhibition,[3]; at 1.2 µM,-1%
same,growth inhibition,[3]; at 3.7 µM,4%
same,growth inhibition,[3]; at 11.0 µM,6%
same,growth inhibition,[3]; at 33.0 µM,8%
same,growth inhibition,[3]; at 100.0 µM,-10%
same,growth inhibition,[4]; at 1.2 µM,8%
same,growth inhibition,[4]; at 3.7 µM,8%
same,growth inhibition,[4]; [16],14%
same,growth inhibition,[4]; at 11.0 µM,13%
same,growth inhibition,[4]; at 33.0 µM,14%
same,growth inhibition,[4]; [17],66%
same,growth inhibition,[4]; at 50.0 µM,75.5% (active)
same,growth inhibition,[4]; at 100.0 µM,67%
same,growth inhibition,[5]; at 1.2 µM,0%
same,growth inhibition,[5]; at 3.7 µM,12%
same,growth inhibition,[5]; [16],27%
same,growth inhibition,[5]; at 11.0 µM,23%
same,growth inhibition,[5]; at 33.0 µM,48%
same,growth inhibition,[5]; [17],85% (active)
same,growth inhibition,[5]; at 50.0 µM,80.2% (active)
same,growth inhibition,[5]; at 100.0 µM,81% (active)
same,growth inhibition,[6]; at 1.2 µM,-11%
same,growth inhibition,[6]; at 3.7 µM,-2%
same,growth inhibition,[6]; at 11.0 µM,8%
same,growth inhibition,[6]; at 33.0 µM,11%
same,growth inhibition,[6]; at 100.0 µM,68%
same,growth inhibition,[7]; [16],32%
same,growth inhibition,[7]; [17],81% (active)
same,growth inhibition,[7]; at 50.0 µM,77.3% (active)
same,growth inhibition,[8]; at 1.2 µM,-3%
same,growth inhibition,[8]; at 3.7 µM,11%
same,growth inhibition,[8]; at 11.0 µM,10%
same,growth inhibition,[8]; at 33.0 µM,14%
same,growth inhibition,[8]; at 100.0 µM,38%
same,growth inhibition,[9]; [16],6%
same,growth inhibition,[9]; [17],30%
same,growth inhibition,[9]; at 50.0 µM,47.4%
same,growth inhibition,[10]; at 1.2 µM,10%
same,growth inhibition,[10]; at 3.7 µM,1%
same,growth inhibition,[10]; [16],21%
same,growth inhibition,[10]; at 11.0 µM,9%
same,growth inhibition,[10]; at 33.0 µM,25%
same,growth inhibition,[10]; [17],88% (active)
same,growth inhibition,[10]; at 50.0 µM,85.5% (active)
same,growth inhibition,[10]; at 100.0 µM,80% (active)
same,growth inhibition,[11]; at 1.2 µM,-41%
same,growth inhibition,[11]; at 3.7 µM,-26%
same,growth inhibition,[11]; at 11.0 µM,-17%
same,growth inhibition,[11]; at 33.0 µM,50%
same,growth inhibition,[11]; at 100.0 µM,87% (active)
same,growth inhibition,[12]; at 1.2 µM,2%
same,growth inhibition,[12]; at 3.7 µM,4%
same,growth inhibition,[12]; at 11.0 µM,6%
same,growth inhibition,[12]; at 33.0 µM,42%
same,growth inhibition,[12]; at 100.0 µM,80% (active)
same,growth inhibition,[13]; at 1.2 µM,0%
same,growth inhibition,[13]; at 3.7 µM,12%
same,growth inhibition,[13]; at 11.0 µM,21%
same,growth inhibition,[13]; at 33.0 µM,40%
same,growth inhibition,[13]; at 100.0 µM,67%
same,growth inhibition,[14]; [16],57%
same,growth inhibition,[14]; [17],96% (active)
same,growth inhibition,[14]; at 50.0 µM,67.5%
same,growth inhibition,[15]; at 1.2 µM,-5%
same,growth inhibition,[15]; at 3.7 µM,7%
same,growth inhibition,[15]; at 11.0 µM,17%
same,growth inhibition,[15]; at 33.0 µM,32%
same,growth inhibition,[15]; at 100.0 µM,75% (active)
O=C(NCCCCN1CC2CCCC2C1)C(C1CCCCC1)C1CCCCC1 (stereo unspecified),growth inhibition,[1]; at 1.2 µM,11%
same,growth inhibition,[1]; at 3.7 µM,12%
same,growth inhibition,[1]; at 11.0 µM,35%
same,growth inhibition,[1]; at 33.0 µM,76% (active)
same,growth inhibition,[1]; at 100.0 µM,98% (active)
same,growth inhibition,[2]; at 1.2 µM,3%
same,growth inhibition,[2]; at 3.7 µM,6%
same,growth inhibition,[2]; at 11.0 µM,14%
same,growth inhibition,[2]; at 33.0 µM,75% (active)
same,growth inhibition,[2]; at 100.0 µM,97% (active)
same,growth inhibition,[3]; at 1.2 µM,0%
same,growth inhibition,[3]; at 3.7 µM,1%
same,growth inhibition,[3]; at 11.0 µM,2%
same,growth inhibition,[3]; at 33.0 µM,3%
same,growth inhibition,[3]; at 100.0 µM,-3%
same,growth inhibition,[4]; at 1.2 µM,7%
same,growth inhibition,[4]; at 3.7 µM,4%
same,growth inhibition,[4]; [16],35%
same,growth inhibition,[4]; at 11.0 µM,34%
same,growth inhibition,[4]; at 33.0 µM,85% (active)
same,growth inhibition,[4]; [17],94% (active)
same,growth inhibition,[4]; at 50.0 µM,67.2%
same,growth inhibition,[4]; at 100.0 µM,79% (active)
same,growth inhibition,[5]; at 1.2 µM,13%
same,growth inhibition,[5]; at 3.7 µM,15%
same,growth inhibition,[5]; [16],17%
same,growth inhibition,[5]; at 11.0 µM,39%
same,growth inhibition,[5]; at 33.0 µM,86% (active)
same,growth inhibition,[5]; [17],93% (active)
same,growth inhibition,[5]; at 50.0 µM,5.4%
same,growth inhibition,[5]; at 100.0 µM,98% (active)
same,growth inhibition,[6]; at 1.2 µM,9%
same,growth inhibition,[6]; at 3.7 µM,12%
same,growth inhibition,[6]; at 11.0 µM,52%
same,growth inhibition,[6]; at 33.0 µM,97% (active)
same,growth inhibition,[6]; at 100.0 µM,99% (active)
same,growth inhibition,[7]; [16],23%
same,growth inhibition,[7]; [17],90% (active)
same,growth inhibition,[7]; at 50.0 µM,76.7% (active)
same,growth inhibition,[8]; at 1.2 µM,11%
same,growth inhibition,[8]; at 3.7 µM,13%
same,growth inhibition,[8]; at 11.0 µM,32%
same,growth inhibition,[8]; at 33.0 µM,87% (active)
same,growth inhibition,[8]; at 100.0 µM,98% (active)
same,growth inhibition,[9]; [16],22%
same,growth inhibition,[9]; [17],96% (active)
same,growth inhibition,[9]; at 50.0 µM,43.9%
same,growth inhibition,[10]; at 1.2 µM,10%
same,growth inhibition,[10]; at 3.7 µM,11%
same,growth inhibition,[10]; [16],94% (active)
same,growth inhibition,[10]; at 11.0 µM,42%
same,growth inhibition,[10]; at 33.0 µM,90% (active)
same,growth inhibition,[10]; [17],99% (active)
same,growth inhibition,[10]; at 50.0 µM,61.5%
same,growth inhibition,[10]; at 100.0 µM,98% (active)
same,growth inhibition,[11]; at 1.2 µM,2%
same,growth inhibition,[11]; at 3.7 µM,5%
same,growth inhibition,[11]; at 11.0 µM,25%
same,growth inhibition,[11]; at 33.0 µM,93% (active)
same,growth inhibition,[11]; at 100.0 µM,98% (active)
same,growth inhibition,[12]; at 1.2 µM,7%
same,growth inhibition,[12]; at 3.7 µM,5%
same,growth inhibition,[12]; at 11.0 µM,25%
same,growth inhibition,[12]; at 33.0 µM,91% (active)
same,growth inhibition,[12]; at 100.0 µM,99% (active)
same,growth inhibition,[13]; at 1.2 µM,9%
same,growth inhibition,[13]; at 3.7 µM,11%
same,growth inhibition,[13]; at 11.0 µM,34%
same,growth inhibition,[13]; at 33.0 µM,94% (active)
same,growth inhibition,[13]; at 100.0 µM,98% (active)
same,growth inhibition,[14]; [16],16%
same,growth inhibition,[14]; [17],96% (active)
same,growth inhibition,[14]; at 50.0 µM,73% (active)
same,growth inhibition,[15]; at 1.2 µM,16%
same,growth inhibition,[15]; at 3.7 µM,23%
same,growth inhibition,[15]; at 11.0 µM,49%
same,growth inhibition,[15]; at 33.0 µM,90% (active)
same,growth inhibition,[15]; at 100.0 µM,98% (active)
